TDP43 rescue = qHTS of TDP-43 Inhibitors; TDP-43 expressing yeast growth rescue, BacTiter-Glo, 24 h; 410,000 compounds, 1.8% hits; Potency, µM (series often up to 46.1 µM), inactives show at the highest dose growth rescue (activation), hits mostly activators; also: % of control where 0% means no effect; nearly all actives have a fitted effect of over 50% in size
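Luminescence from BacTiter-Glo reports growth of TDP-43-expressing yeast after 24 hr at 30 deg C with compound. Cells were raffinose-pregrown to mid-log, then seeded in galactose medium at OD600=0.02.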
aSyn yeast inh = qHTS of alpha-syn Inhibitors; Potency, µM (doses to about 46.1 µM), inactives show top-dose growth rescue (activation), hits mostly activators; AID 652106, 2013; Yeast expressing alpha-synuclein, growth rescue, BacTiter-Glo, 24 h; 370,000 compounds, 0.14% hits; also: % of control where 0% means no effect; nearly all actives have a fitted effect of over 65% in size
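Rescue of yeast growth: cells expressing toxic alpha-synuclein, induced in galactose at OD600 0.02, incubated with compound 24 h at 30 C. ATP luminescence quantified growth; inhibitors of toxicity appear as activators.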
uPA surface inh = qHTS for Inhibitors of Cell Surface uPA Generation. cell surface uPA generation assay, qHTS. Potency, µM (titrated, usually from 38.3 µM), without a hit: at the top dose activity change, negative = inhibition, actives largely listed as inhibitors. 330,000 compounds, 0.31% hits; active = well fitted inhibition curve with a large enough effect; inconclusive = small, poorly fitted or top-dose-only effect; inactive = no such curve, though single readings can be large or run the other way; tested in mouse RAW 264.7 cells; also: % is scaled to controls: 0 for no effect and ±100 for the full control effect; nearly all actives have a fitted effect of over 55% in size
FUS suppressor = qHTS for Suppressors of FUS Proteinopathy: Primary screen using FUS-linked yeast assay. S. cerevisiae FUS-expressing, growth rescue, OD600, 24 h. Potency, µM (titrated, usually from 76.6 µM), actives largely listed as activators. 390,000 compounds, 0.24% hits;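 also: plate controls were DMSO vehicle for no effect and reference control for full effect; nearly all actives have a fitted effect of over 55% in size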
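Compound concentration series was pinned onto galactose-induced FUS-expressing yeast seeded at OD 0.005. Plates sat 24hr at 30C; absorbance at 600 nm gave growth. DMSO served as background control.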
Abeta yeast res = qHTS for compounds that reverse cellular toxicity of Amyloid beta (A-beta) peptide in yeast: Primary Screen; yeast expressing A-beta42, growth rescue, OD600, 48 h; response scale: 0% DMSO, 100% iron-clioquinol control; Potency, µM (titrated, usually from 46.1 µM), usual class: activators; 410,000 compounds, 0.063% hits; AID 1347071, 2019; also: nearly all actives have a fitted effect of over 55% in size
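Yeast growth medium received pinned compounds, then yeast cells expressing toxic A-beta were added; plates incubated at 30 C for 48 hr. Growth read as absorbance at 600 nm, normalized to DMSO and equimolar FeCl3 plus clioquinol controls.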
Chronic BCR inh = qHTS Assay to Find Inhibitors of Chronic Active B-Cell Receptor Signaling; Potency, µM (titrated, usually from 46.1 µM), inactives show top-dose activity change, negative = inhibition, most hits filed as inhibitors; AID 493014, 2011; 340,000 compounds, 0.05% hits; ABC-DLBCL IkBa-CBG/CBR reporter, luminescence ratio, 4 h; active = well fitted inhibition curve with a large enough effect in the signal ratio, with a control signal flat, not every such curve was filed as active; inconclusive = small, poorly fitted or top-dose-only effect, or effect the other way, or a change in a side signal; the % refers to the signal ratio;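 also: plate controls were basal doxycycline-induced cells for no effect and cells given 10 µM MG132 for full effect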
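Compounds up to 46 uM were incubated four hours with TMD8 cells whose green CBG68 luciferase is fused to IkappaBalpha; red CBR luminescence normalised the signal, and concentration-effect curves were fitted to fusion, red and ratio data.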
* marks the source's active call; other numbers are inactive results; i = inactive; ? = inconclusive; . = no result shown; [ ] = dose if it differs, or a comment. Most compounds without a hit are left out; they make up all but 2.3% or so of the library. Unless noted, calls follow the shape of the dose curve; as a rule, active = well fitted curve in the direction sought with a large enough effect; inconclusive = small, poorly fitted or top-dose-only effect, or another doubt; inactive = no such curve, though single readings can be large; an effect the other way counts as inactive or inconclusive. Potency is read from the fitted curve at half-maximal effect.

SMILES	TDP43 rescue	aSyn yeast inh	uPA surface inh	FUS suppressor	Abeta yeast res	Chronic BCR inh
O=C(CC(=O)Nc1ccccn1)Nc1ccccn1	7%	0%	1%	i	i	3%
CCCc1cc(C(=O)NNC(=S)Nc2cccc(C)c2)cs1	8.9µM*	-6%	-4%	.	i	3%
CCC[C@H]1CN(c2ccccc2)C(=O)[C@@H]1CC(=O)Nc1ccccc1	0%	1%	.	i	i	.
CC(=O)N1N=C(c2ccccc2)CC1c1cn(C)c2ccccc12 (stereo unspecified)	20µM*	20%	9%	.	i	?
S=C(Nc1cccc(Br)c1)c1ccccc1	13µM*	-11%	-6%	i	?	?
COc1ccc(OC)c(-c2cc(C(=O)N3CCN(c4ccccc4)CC3)no2)c1	22µM*	9%	10%	?	i	?
O=C(Nc1ccccc1Cc1ccccc1)c1ccccc1F	?	-4%	4%	i	2.5µM*	11%
CCOc1ccc2oc(C(=O)OCC(=O)NCC3CCCO3)c(C)c2c1 (stereo unspecified)	17%	5%	0%	i	i	-2%
Cc1noc(C)c1CSc1nc2ccccc2[nH]1	-3%	-7%	-4%	i	i	6%
O=C(COCc1cc(-c2cccs2)on1)N1CCN(c2cccc(Cl)c2)CC1	?	.	.	i	i	.
CCCCCc1ccc(NC(=O)O[C@@H]2CC[C@@]34CCCN3C(=O)CCC[C@H]4C2)cc1	.	.	.	22µM*	.	.
S=C1SCN(Cc2cccs2)CN1Cc1cccs1	11µM*	15%	.	i	i	.
O=C(NC(=S)Nc1ccccc1Br)C1CCCC1	16µM*	-1%	3%	i	?	?
O=C(CS(=O)(=O)c1nc(-c2ccc(Cl)cc2)cn1-c1ccccc1)Nc1ccc(F)cc1F	14µM*	.	.	?	i	.
O=C(/C(=N/N=C/c1ccc(O)c(O)c1O)c1ccccc1)c1ccccc1	-92%	16µM*	-7%	.	i	5%
CCOc1ccc2[nH]c(=O)c(CN(CCO)C(=O)c3ccccc3F)cc2c1	-11%	1%	5%	i	i	0%
Cc1ccc(-c2nc3c4ccccc4ccn3c2Cc2ccccc2)cc1	0%	0%	.	?	i	.
CCOc1ccc2nc(NC(=O)C3(C)CC3(Br)Br)sc2c1 (stereo unspecified)	18µM*	-34%	?	i	?	.
Cc1oc(-c2ccccc2Cl)nc1Cn1c(SCc2cccc(F)c2)nc2cccnc21	18µM*	.	.	35µM*	?	.
O=S(=O)(NCc1csc(-c2cccnc2)n1)c1ccc(F)cc1	-12%	-6%	4%	i	i	2%
O=C(NCc1cccs1)c1cccc2c(-c3cccnc3)coc12	18µM*	3%	.	i	i	.
OC1CNCc2cc3c(cc21)OCCO3 (stereo unspecified)	.	.	.	.	.	-1%
O=C(c1ccccc1O)N1CCOCC1	-27%	-3%	3%	i	i	9%
CC(=O)C1=C(C)Nc2ncnn2C1c1cccc(OCc2ccccc2)c1 (stereo unspecified)	?	-1%	20%	i	i	-8%
COc1ccccc1Cc1c(-c2ccc(OC)c(OC)c2)nc2ccc(C)cn12	3%	-1%	.	i	i	.
SMILES	TDP43 rescue	aSyn yeast inh	uPA surface inh	FUS suppressor	Abeta yeast res	Chronic BCR inh
CCCCCSc1nc2c(c(=O)[nH]c(=O)n2C)n1C	3%	0%	-1%	i	i	?
CCOc1cc(/C=N/NC(=O)c2ccccc2-n2cccc2)ccc1O	11%	-6%	11µM*	i	i	?
Cc1ccnc(NC(=O)c2ccc([N+](=O)[O-])s2)c1	8.9µM*	5%	?	i	i	?
COC(=O)c1ccc(OCC2c3cc(OC)c(OC)cc3CCN2C(=O)c2ccc(F)cc2)cc1 (stereo unspecified)	35µM*	9%	.	?	i	-15%
N#Cc1cccc(C(=O)C(=O)N2CCC(c3ccccc3)CC2)c1	10%	3%	.	i	i	.
O=C(CNC(=O)c1ccccc1)OCc1ccc([N+](=O)[O-])cc1	?	0%	2%	.	i	-7%
Cc1cc(N/N=C/c2ccc(O)c(C)c2O)nc(-c2ccccc2O)n1	10µM*	-9%	-8%	i	i	?
O=C(/C=C/c1ccccc1)NC(=S)NNC(=O)c1ccco1	11µM*	3.5µM*	-2%	?	i	?
Cc1cc(-c2nc(-c3ccncc3)no2)ccc1[N+](=O)[O-]	11µM*	-3%	8%	i	i	1%
CCn1cc(CN2CCCC(CNC(=O)COc3ccccc3OC)C2)c(C)n1 (stereo unspecified)	-12%	2%	-4%	i	i	?
O=C(CN1CCN(S(=O)(=O)c2ccc(F)cc2)CC1)Nc1ccc(Cl)cn1	21%	4%	14%	i	i	-1%
Cc1cccc(NNC(=S)Nc2ccccc2)c1	26%	13%	.	i	i	.
CCCCC(=O)Nc1ncc([N+](=O)[O-])s1	16µM*	0%	2%	i	i	?
CCN(CC)C(=O)C1CCCN(c2ncnc3c2cnn3-c2cccc(C)c2)C1 (stereo unspecified)	?	15%	-2%	i	i	?
CCOC(=O)c1ccc(-n2c(CCC(=O)O)ccc2-c2cccs2)cc1	26%	20µM*	-6%	i	i	16%

Bioassay records from PubChem.
